Measured values: PubChem BioAssay
Calls of active or inactive are those of the source.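 The calls were made as follows: active = NADPH fluorescence slope more negative than the mean of all samples by about 3 SD, 99.7% confidence; inactive = the rest.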

molecular target: Voltage-gated potassium channel subunit beta-2 (Rattus norvegicus) (UniProt P62483); experiment: enhancers of rat Kvbeta2 NADPH turnover – biochemical, NADPH fluorescence, primary screen (AID 623); conditions: Recombinant KvBeta, NADPH fluorescence decrease slope, 10 min; at 10 µM; stronger effect = lower value;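 also: fluorescence intensity change per second fitted from 20 to 320 s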
Sequence (P62483 whole entry, looked up): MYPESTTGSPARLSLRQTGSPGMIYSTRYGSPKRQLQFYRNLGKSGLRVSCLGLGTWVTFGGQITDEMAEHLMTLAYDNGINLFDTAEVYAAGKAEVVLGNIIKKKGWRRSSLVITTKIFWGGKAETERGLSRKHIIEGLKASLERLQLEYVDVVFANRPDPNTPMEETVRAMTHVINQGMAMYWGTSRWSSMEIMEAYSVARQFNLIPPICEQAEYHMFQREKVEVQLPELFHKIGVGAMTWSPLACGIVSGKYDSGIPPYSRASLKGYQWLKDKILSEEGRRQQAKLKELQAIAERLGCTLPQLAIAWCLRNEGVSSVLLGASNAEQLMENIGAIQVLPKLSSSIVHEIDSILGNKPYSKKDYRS

NADPH fluorescence slope, inactive:
Cc1cc(C)nc(SCc2nnc(SCC(=O)Nc3ncc(C)s3)n2Cc2ccco2)n1 -6.9e-05
COc1cccc(C2C(C(=O)c3cccs3)=C(O)C(=O)N2CCCn2ccnc2)c1OC (stereo not given) -6.6e-05
COc1cc(C(=O)N(C)c2nnc(-c3cccnc3)s2)cc(OC)c1OC 1.3e-05
CC(=O)Nc1nnc(SCC(=O)NCC2CCCO2)s1 (stereo not given) -3.1e-05
O=C(CSc1nc2cc(S(=O)(=O)N3CCOCC3)ccc2o1)NC1CCCc2ccccc21 (stereo not given) -8.5e-05
O=C(NCCN1CCOCC1)c1ccc(CS(=O)(=O)Cc2ccccc2F)o1 -5.9e-05
CCOC(=O)c1c(C)oc2ccc(NS(=O)(=O)c3ccc4c5c(cccc35)C(=O)N4)cc12 -1.1e-05
COC(=O)CCn1nnc(-c2ccc(C)cc2)n1 -4.2e-06
O=C(Nc1ccc(NC(=O)C2CC2)cn1)c1ccccc1Cl -8e-07
COc1ccc(NC(=O)CC2CCCCC2)cc1OC -2.3e-05
CC1(C)CC2CC(C)(CN2S(=O)(=O)c2ccc(N)cc2)C1 (stereo not given) -6.2e-05
COc1cc(C(=O)NCC(=O)OCC(=O)c2ccc[nH]2)cc(OC)c1OC -4.1e-05
C=CCSc1nnc(-c2ccc(Cl)cc2Cl)o1 -5.2e-05
COc1cc(CC(=O)Oc2ccc3c(c2)OCO3)cc(OC)c1OC -5.2e-05
C(=N\n1cnnc1)/c1cccc(OCCOc2ccccc2)c1 -3.7e-05
CCN(CC)C(c1ccc(C)cc1)c1nnnn1C1CCCCC1 (stereo not given) -6.9e-05
CCOC(=O)Nc1ccc2c(c1)N(C(=O)CCN1CCOCC1)c1ccccc1S2 -6.8e-05
Cc1cc(=O)c2n(Cc3ccccc3Cl)nc[n+]2[nH]1 -5.7e-05
CC12CN3CCN(CC(C3)C1(O)CN1CCCCC1)C2 (stereo not given) -5.6e-05
Cc1cc(C)n(C(C)n2nc(C)cc2C)n1 -6.5e-05
COC(=O)CSc1nnc(CSc2nc(C)cc(C)n2)n1Cc1ccco1 -2.4e-05
Cc1cc(NC(=O)CSc2nc(C3CCCCC3)nc3ccccc23)no1 -5.4e-05
Cc1cccc(C)c1NC(=O)COC(=O)c1nonc1N -6.4e-05
CCn1c(=N)n(CC(=O)c2ccco2)c2ccccc21 -5.5e-05
C=C(C)Cn1c(CCCNC(=O)C(C)(C)C)nc2ccccc21 -3.4e-05
Cc1cn(C2CC3OCC3O2)c(=O)[nH]c1=O (stereo not given) 1.2e-05
CC(=O)Nc1ccc(Cc2ccncc2)cc1 -4.8e-05
O=C(Nc1ccon1)c1cccc(S(=O)(=O)N2CCCC2)c1 -1.7e-05
CCOC(=O)c1sc(NC(=O)CSc2ncn(-c3ccccc3)n2)nc1C 2.2e-05
O=C(Nc1ccccc1)N(CCCN1CCOCC1)Cc1cc2cc3c(cc2[nH]c1=O)OCCO3 -4.1e-05
COCC(=O)n1nc(NCc2ccc(OC)cc2)nc1NCc1ccc(OC)cc1 -6e-05
Cc1ccc(S(=O)(=O)N2CCN(C(=O)N3CCOCC3)C2c2ccc(N(C)C)cc2)cc1 (stereo not given) -5.2e-05
COc1cccc2c(=O)cc(C)n(CC(=O)Nc3ccc(C)c(C)c3)c12 -4.9e-05
O=C(NCc1cccnc1)c1cccc(C(F)(F)F)c1 -2.9e-05
COc1ccc(C(=O)Nc2ccc(Cl)c(Cl)c2)c(OC)n1 -6.9e-05
COc1cc(C(=O)OCc2cc3ccccc3[nH]c2=O)cc(OC)c1OC -4.1e-05
COc1cc(C)c(Br)cc1S(=O)(=O)N1CCOCC1 -4.2e-05
FC(F)Oc1cccc2cccnc12 -1.3e-05
Cc1ccc(OCC2Cn3c(nc4c3c(=O)n(C)c(=O)n4C)O2)cc1 (stereo not given) -2.7e-05
Cc1cnc(C(=O)Nc2ccccc2-n2cccc2)cn1 -5.7e-05
